Reference: PubChem BioAssay AID488789 (Broad Institute, 2010)
Results with a measured potency or affinity are listed apart. Results filed as inconclusive are left out. Activity calls are given as the source filed them.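 The calls were made as follows: active = samples whose fitted half-maximal inhibition concentration is no more than ten times the top valid dose tested; inconclusive = flat response between -70 and -30, or invalid curve fit; inactive = flat within 30 of zero, potency above limit, or signal rising.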

Each compound was assayed against Trypsin (Sus scrofa) (UniProt P00761) (assay: porcine trypsin inhibitors, dose response, selectivity assay for Rce1 protease inhibitor project, biochemical, quenched peptide fluorescence, cherry-pick (AID 488789;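 also: more negative means stronger trypsin inhibition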)). Conditions: quenched peptide cleavage fluorescence; series mostly up to 10 µM.
Chain of Trypsin (Sus scrofa) (P00761 whole entry, looked up): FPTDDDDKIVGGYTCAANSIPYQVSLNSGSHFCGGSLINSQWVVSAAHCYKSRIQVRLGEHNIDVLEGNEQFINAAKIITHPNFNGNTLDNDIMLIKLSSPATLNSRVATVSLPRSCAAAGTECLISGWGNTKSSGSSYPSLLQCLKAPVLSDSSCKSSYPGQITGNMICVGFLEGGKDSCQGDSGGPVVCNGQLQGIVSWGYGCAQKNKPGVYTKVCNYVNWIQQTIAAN

outcome, inactive:
O=C1C(=O)N(C/C=C/c2ccccc2)c2ccccc21
CC1=NN(c2ccccc2)C(=O)/C1=C\c1ccc(Br)s1
CCC(C)(C)c1ccc(OCCCC[n+]2cccc(C)c2C)c(C(C)(C)CC)c1
CCN1CCN(c2ccc(NC(=O)c3cccc(OCc4ccccc4)c3)cc2)CC1
O=C(O)CCC(=O)c1ccc(-c2ccccc2)cc1
CCCCCCCCCCOC(=O)Cn1c(COc2ccccc2C)[n+](C)c2ccccc21
CC1CCN(C(=O)C2CCN(S(=O)(=O)c3ccc(-n4cnnn4)cc3)CC2)CC1
Cc1ccc2nc(N(CCN(C)C)C(=O)c3ccc4ccccc4c3)sc2c1
Nc1nc2n[nH]nc2c(=O)[nH]1
O=C(O)c1ccc2cccc(Cl)c2c1O
CC(C)C(NC(=O)c1ccco1)C(=O)NCC(c1ccco1)N1CCCCC1 (configuration not stated)
CCOC(=O)C1CCCN(C(=O)CCn2nnnc2CN2CCOCC2)C1 (configuration not stated)
COc1ccc(/C=N/NC(=O)c2ccc(Cl)cc2)cc1COC(C)=O
COC(=O)c1sccc1NC(=O)CSc1nnnn1-c1ccccc1C
Cc1nc(SC(C(=O)c2ccccc2)c2ccccc2)nc2ccccc12 (configuration not stated)
Cc1cc(C)c2cc(C#N)c(NCCCNC(=O)CCC(=O)O)nc2c1
CCN(CC)CCN(Cc1cc2cc3c(cc2[nH]c1=O)OCO3)C(=S)NCc1ccco1
O=C(c1cc(-c2ccccc2)nc2ccccc12)N1CCN(c2ccccn2)CC1
CN(C(=O)c1ccc2c(c1)SC1=NS(=O)(=O)CCN12)C(c1ccccc1)c1ccccc1
CSc1nnc(-c2sc(-c3ccccc3)nc2C)n1C
COc1cc(OC)cc(-c2ncc3ccccn23)c1
Cc1ccc(-c2c(C(=O)N/N=C/c3cccc(Cl)c3)nnn2-c2nonc2N)cc1
Cn1c(CN2CCOCC2)c(C#N)c2ccccc21
NC(=NCCCCCCN=C(N)/N=C(\N)Nc1ccc(Cl)cc1)/N=C(\N)Nc1ccc(Cl)cc1
COC(C/C=C/[C@@H](O)[C@H](C)OCc1ccccc1)OC
CCO[C@H]1OC(C(=O)Nc2ccccc2)=C[C@@H](c2csc3ccccc23)[C@@H]1CCCO
CN(C(=O)COC(=O)c1cc([N+](=O)[O-])ccc1Sc1ccccc1)C1CCS(=O)(=O)C1 (configuration not stated)
Cc1cccc(N2CCc3c2nc2ccc(Br)cc2c3N)c1
COC(C[C@H](O)C[C@H](O)[C@@H](C)OCc1ccccc1)OC
Cc1cc(C)c2nc(N(CCCN(C)C)C(=O)c3ccc4c(c3)CCCC4)sc2c1
COc1ccc(Cn2c(N)c(S(=O)(=O)c3cccs3)c3nc4ccccc4nc32)cc1
O=C(Nc1cccc2ccccc12)c1ccc(OC(=S)N2CCOCC2)cc1
COc1cc2c(cc1OC)C(C)N(C(=O)CCNC(=O)c1ccccc1)CC2 (configuration not stated)
OC(CNCCC1C=Nc2ccccc21)Cn1c2ccc(Cl)cc2c2cc(Cl)ccc21 (configuration not stated)
COC(C/C=C/[C@H](O)[C@@H](C)OCc1ccccc1)OC
CCc1ccc(Nc2n[n+](-c3ccccc3)c(/C=C/c3ccccc3)s2)cc1
CCOC(=O)C[n+]1ccc2c([nH]c3ccccc32)c1C
